# Data published in PubChem BioAssay (NCATS).
# Results filed as inconclusive are left out. Active and inactive are the calls of the source. Calls follow the shape of the dose curve; as a rule, active = well fitted inhibition curve with a large enough effect; inconclusive = small, poorly fitted or top-dose-only effect; inactive = flat fitted curve, though single readings scatter.
# Biological target: Calcium and integrin-binding protein 1 (Homo sapiens) (UniProt Q99828)
# Test: Primary qHTS for Identification of Calcium Integrin Binding Protein 1 (CIB1) Competitor (AID 1508620); also: top concentration of the series differs between compounds
# Details: CIB1-GST / FITC-alphaIIb peptide fluorescence polarization; series mostly up to 57.7 µM; activity change, negative = inhibition: at the top concentration
# Procedure, shortened: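 Fluorescence polarization competition: GST-tagged CIB1 (1 uM final) preincubated with compound 15 min at room temperature, then FITC-labelled alphaIIb peptide (100 nM final) added. After 15 min at room temperature, polarization read at Ex 480/Em 540.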
# % is scaled to controls: 0 for no effect and ±100 for the full control effect.
# Calcium and integrin-binding protein 1 (Homo sapiens), sequence (Q99828 whole entry, looked up): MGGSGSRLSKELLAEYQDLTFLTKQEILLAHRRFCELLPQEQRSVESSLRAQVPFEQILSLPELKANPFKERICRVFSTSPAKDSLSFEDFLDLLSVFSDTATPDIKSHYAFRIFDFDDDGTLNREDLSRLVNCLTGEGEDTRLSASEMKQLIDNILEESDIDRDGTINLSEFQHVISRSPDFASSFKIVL
SMILES,Potency,"activity change, negative = inhibition"
Cc1nc2c(-c3cnc(N)nc3)nc(N3CCOCC3)nc2n1C(C)C,inactive,
Cc1cc(O)c(C(C)C)cc1O[C@@H]1O[C@H](CO)[C@@H](O)[C@H](O)[C@H]1O,,-0.575% (inactive)
C=CC1(C)C=C2C(O)CC3C(C)(C(=O)O)CCCC3(C)C2CC1 (stereo not given),,2.94% (inactive)
C=C(C(=O)O)[C@@H]1CC=C2CCC[C@H](C)[C@@]2(C)C1,,1.92% [at 114 µM] (inactive)
O=C1C[C@@H](c2ccc(O)cc2)Oc2cc(O)ccc21,,4.61% [at 114 µM] (inactive)
c1nc(NC2CCCCCC2)c2cc(CNC[C@H]3CCCO3)sc2n1,,0.108% [at 114 µM] (inactive)
C[C@]12CCC[C@](C)(C(=O)O)C1CCC13C=C(CO)C(CCC12)C3 (stereo not given in full),,3.6% (inactive)
CC(C)=CC/C=C(/C)[C@H]1CC[C@]2(C)[C@@H]1[C@H](O)CC1[C@@]3(C)CC[C@H](O)C(C)(C)[C@@H]3[C@@H](O[C@@H]3O[C@H](CO)[C@@H](O)[C@H](O)[C@H]3O[C@@H]3O[C@@H](C)[C@H](O)[C@@H](O)[C@H]3O)C[C@]12C (stereo not given in full),,-9.48% [at 30.2 µM] (inactive)
CC(C)[C@@H](C)/C=C/[C@@H](C)[C@H]1CC[C@H]2C3=CC=C4C[C@@H](O)CC[C@]4(C)[C@H]3CC[C@]12C,,4.59% (inactive)
CC(/C=C/C1(O)C(C)CC(O)CC1(C)C)OC1OC(CO)C(O)C(O)C1O (stereo not given),,-5.87% (inactive)
C/C1=C\C[C@H](O[C@@H]2O[C@H](CO)[C@@H](O)[C@H](O)[C@H]2O)/C(C)=C/[C@H]2OC(=O)[C@H](C)[C@@H]2CC1,,-2.97% (inactive)
O=C(c1ccc(F)cc1)C1CCN(CCn2c(=O)nc3n(c2=O)CCCC3)CC1,,1.48% [at 114 µM] (inactive)
COc1ccccc1[C@@H]1C2=C(CC(C)(C)CC2=O)Nc2n[nH]c(C(F)(F)F)c21,,-2.11% [at 114 µM] (inactive)
COc1c(C)c(OCC=C(C)C)cc2c1C(=O)NC2=O,,0.572% [at 114 µM] (inactive)
CCC(C)(O)C(O)C(=O)OCc1ccc(O[C@@H]2O[C@H](CO)[C@@H](O)[C@H](O)[C@H]2O)c(OC)c1 (stereo not given in full),,-6.18% (inactive)
CC1C/C=C/C=C\CCCCC(O)C/C=C/C(=O)O1 (stereo not given),,-1.69% [at 114 µM] (inactive)
CC1CC(O)CC(C)(C)C1(O)CCO (stereo not given),,2.33% [at 228 µM] (inactive)
CCC(=O)NS(=O)(=O)c1ccc(-c2c(-c3ccccc3)noc2C)cc1,,0.955% [at 114 µM] (inactive)
CCC[C@@H]1C[C@@H](C(=O)N[C@@H]([C@H]2O[C@H](SC)[C@H](OP(=O)(O)O)[C@@H](O)[C@H]2O)[C@H](C)Cl)N(C)C1,,3.67% (inactive)
CC1(CO)CC[C@]2(C(=O)O[C@@H]3O[C@H](CO)[C@@H](O)[C@H](O)[C@H]3O)CC[C@]3(C)C(=CCC4[C@@]5(C)CC[C@H](O[C@@H]6O[C@H](C(=O)O)[C@@H](O)[C@H](O)[C@H]6O)C(C)(C)C5CC[C@]43C)C2C1 (stereo not given in full),,3.67% [at 30.2 µM] (inactive)
CCNC(=O)[C@@H]1CCCN1C(=O)[C@H](CCCN=C(N)N)NC(=O)[C@H](CC(C)C)NC(=O)[C@@H](C)NC(=O)[C@H](Cc1ccc(O)cc1)NC(=O)[C@H](CO)NC(=O)[C@H](Cc1c[nH]c2ccccc12)NC(=O)[C@H](Cc1cnc[nH]1)NC(=O)[C@@H]1CCC(=O)N1,,-13% (inactive)
CC(C)CNC(=O)/C=C/CCCCc1ccc2c(c1)OCO2,,4.28% (inactive)
N#Cc1ccc2[nH]c(O)c(-c3ccc(CN4CCOCC4)cn3)c2c1,inactive,
CC1CCC2(C)C(CC(O)C(O)C23CO3)C1(C)CCC1=CC(O)OC1=O (stereo not given),,1.06% (inactive)
COc1cc(/C=C/CO)ccc1O[C@@H]1O[C@H](CO)[C@@H](O)[C@H](O)[C@H]1O,,2.31% (inactive)
COC(=O)[C@@]1(O)C=CC[C@@H]2[C@@]3(C)C[C@@H](c4ccoc4)OC(=O)[C@H]3CC[C@]21C,,-1.71% (inactive)
COCCN(C)Cc1ccc2nc3sc(C(=O)N(C)C4CCCCC4)cn3c2c1,,1.34% [at 114 µM] (inactive)
CNC(=O)O[C@H]1COc2ccc(N3CCN(C4COC4)CC3)cc2[C@@H]1NC(=O)c1ccc(F)cc1,,7.11% [at 114 µM] (inactive)
NC(Cc1c[nH]c2ccccc12)C(=O)NC(CCC(=O)O)C(=O)O (stereo not given),,-2.93% [at 114 µM] (inactive)
O=c1c2cccnc2n(-c2cccc([N+](=O)[O-])c2)c(=O)n1Cc1ccncc1,,3.01% [at 114 µM] (inactive)
